High-throughput results from PubChem BioAssay.
Smad3 inh = blocks human Smad3 binding to FoxH1 peptide | 88,000 tested, 0.29% active | inhibition, % at 25 µM | P84022 | TR-FRET Smad3/Dy647-FoxH1 peptide binding, europium anti-His | AID 630;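 active = compounds that reduce the energy-transfer binding signal between the protein and its labelled peptide by more than half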;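 note: 0% = Smad3 plus labelled peptide maximal FRET and 100% = peptide-only background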
Target sequence (P84022 whole entry, looked up): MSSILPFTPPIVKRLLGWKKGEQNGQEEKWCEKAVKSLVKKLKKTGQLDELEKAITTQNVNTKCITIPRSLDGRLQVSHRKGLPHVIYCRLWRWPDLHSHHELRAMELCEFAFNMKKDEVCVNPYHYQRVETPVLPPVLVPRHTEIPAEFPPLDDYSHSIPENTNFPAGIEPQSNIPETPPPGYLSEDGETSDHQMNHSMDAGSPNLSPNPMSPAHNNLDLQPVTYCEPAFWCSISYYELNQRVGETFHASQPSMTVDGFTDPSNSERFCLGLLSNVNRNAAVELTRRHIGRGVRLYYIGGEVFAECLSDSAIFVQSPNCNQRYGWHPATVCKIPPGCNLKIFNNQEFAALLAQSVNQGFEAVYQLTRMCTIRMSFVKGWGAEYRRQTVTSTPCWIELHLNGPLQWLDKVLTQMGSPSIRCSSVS
ERa coact inh = blocks coactivator binding to human estrogen receptor alpha | AID 629 | TR-FRET ER-alpha LBD / SRC-1 peptide, estradiol-bound | P03372 | 86,000 tested, 1.7% active | inhibition, % at 25.6 µM; in the data active = inhibition above about 50%;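 note: 0% = receptor plus peptide control and 100% = peptide only without receptor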
Candida biofilm = kills Candida albicans biofilms. inhibition, % at 6 µM. C. albicans biofilm + clotrimazole, Alamar Blue. 85,000 tested, 0.14% active;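 active = inhibition above 20%; inactive = inhibition below 20%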;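 note: preformed 24 hr biofilms exposed to compound for 48 hr; 0% = biofilm without compound and 100% = blank killed by clotrimazole plus chlorhexidine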
ERb coact inh = ER-beta (human) coactivator binding inhibition | Q92731 | TR-FRET ER-beta LBD / SRC1-Cy5 peptide binding; receptor agonist-loaded with 1 µM estradiol | inhibition, % at 25.6 µM | 86,000 tested, 1.3% active | AID 633;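 active = compounds whose percent inhibition of the receptor-coactivator binding signal exceeds about 50% in the single-dose screen, limit read from the data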;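 note: 0% = receptor plus peptide wells without compound and 100% = peptide-only wells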
ERa SRC1 pot = enhances coactivator binding to human estrogen receptor alpha; TR-FRET ERalpha-LBD/SRC-Cy5 coactivator binding, 2 h; 100 = basal binding, no effect; coactivator binding (% of control), % at 25.6 µM; 86,000 tested, 1.3% active; in the data active = activity above about 200%;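 note: binding measured in presence of low estradiol as agonist stimulus; 0% = peptide alone without receptor and 100% = receptor with peptide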
Active calls of the source: *; . = not tested or not shown; ! = not active in a repeat; [ ] = remark or other dose. A selection: hits, their analogues and other compounds. The true share with any hit is near 3.8%.

SMILES	Smad3 inh	ERa coact inh	Candida biofilm	ERb coact inh	ERa SRC1 pot
NC(=O)/N=C(\N)NC(=O)c1ccccc1	3.8	.	.	.	.
CCSc1nnc(NC(=O)c2ccccn2)s1	5.8	9.7	3.4	-4.3	91.7
O=S(=O)(c1ccc(Oc2ccc(-c3nnco3)cc2)nc1)N1CCC(Cc2ccccc2)CC1	19.7	75.2*[fluorescence artefact?]	-4.0	30.6	98.7
Cc1cc(Cc2cc(C)cc(C(C)(C)C)c2O)c(O)c(Cc2cc(C)cc(C(C)(C)C)c2O)c1	34.1	.	.	.	.
Cc1ccc2cc(CCNS(=O)(=O)c3ccc(F)cc3)c(=O)[nH]c2c1	4.0	2.9	5.3	-2.9	216.1*
Cn1c(C(=O)NC2CCCCC2)cc2c(=O)n(C)c3ccccc3c21	8.5	27.6	8.0	21.4	150.5
O=C(c1cc2ncc(Br)cn2n1)N1CCN(C(=O)c2ccco2)CC1	2.7	61.5*	0.1	51.7*	45.8
Cn1c(=O)c2cc(S(=O)(=O)NC(C(=O)N3CCCCCC3)c3ccccc3)ccc2n(C)c1=O (centres undefined)	4.8	-2.6	4.8	-5.7	122.1
Cc1occc1C(=O)NCCCCNC(=O)c1ccoc1C	7.6	-5.6	4.8	-7.4	132.2
O=C(O)C/C(=C/c1ccco1)C(=O)O	5.9	.	.	.	.
COC(=O)c1cc2ccsc2n1CC(=O)N(C)c1ccccc1	-9.8	8.3	0.8	4.5	92.3
Nc1[nH]c(=S)[nH]c(=O)c1N=Nc1c(Br)cc(S(N)(=O)=O)cc1Br	54.0*	.	.	.	.
CCCCOc1ccccc1C(=O)NCC(=O)O	5.8	-2.2	7.6	-0.9	95.2
COc1cc(CN2CCCCC2)cc2cc(C(=O)O)c(=O)oc12	14.1	.	.	.	.
Cc1ccc(-n2c(SCc3cc(=O)n4ccsc4n3)nnc2-c2cccnc2)c(C)c1	14.8	75.2*[fluorescence artefact?]	3.0	62.3*	120.3
O=C(O)c1cc(-c2ccc(-c3ccc(-c4cc(C(=O)O)c5cc(Cl)ccc5n4)cc3)cc2)nc2ccc(Cl)cc12	-17.4	.	.	.	.
CCOC(=O)C1CCCN(C(=O)c2cc(-c3ccc(C)cc3)on2)C1 (centres undefined)	1.9	0.8	4.7	-7.2	114.9
COC(=O)c1cc(CC(=O)c2ccc(O)cc2O)c(C)o1	-3.2	-6.5	-1.2	-0.3	84.5
NC1=NC2(CCC(c3ccccc3)CC2)n2c(nc3ccccc32)N1 (centres undefined)	17.6	10.4	6.7	-14.1	75.3
Cn1c(C(=O)NCCN2CCOCC2)cc2c(=O)n(C)c3ccccc3c21	-5.8	-5.3	11.8	-5.3	90.0
C[C@@H]1CC[C@H]2[C@H](C)[C@@H]3[C@@H](C[C@H]4[C@H]5CC=C6C[C@@H](O)CC[C@]6(C)[C@@H]5C[C@@H](O)[C@]34C)N2C1	-2.3	.	.	.	.
CCOC(=O)N1CCC(NC(=O)c2cccc3c2C(=O)N(c2ccc(OC)cc2)C3)CC1	10.2	72.2*[fluorescence artefact?]	3.1	52.3*	57.3
Cc1cc2ccccc2c[n+]1CC(O)C[n+]1cc2ccccc2cc1C	-9.0	.	.	.	.
CCOc1ccc(-c2nnc3sc(-c4ccccc4OC)nn23)cc1	-12.0	-27.5	-4.3	4.0	940.9*[fluorescence artefact?]
Cc1ccc(-n2c(=O)c(C#N)cc3c(=O)n4cccc(C)c4nc32)cc1	15.3	62.3*	1.4	51.9*	140.4
SMILES	Smad3 inh	ERa coact inh	Candida biofilm	ERb coact inh	ERa SRC1 pot
CCOc1ccc(-c2nc(C#N)c(N3CCCCCC3)o2)cc1	9.5	-3.5	21.0*	-8.6	90.3
CC(=O)Nc1ccc2c(c1)C(=Nc1ccc(C(=O)O)cc1)c1ccccc1-2	-3.4	.	.	.	.
Cc1cc(Cl)c(S(=O)(=O)Nc2ccc3c(c2)OCO3)cc1OCC(N)=O	11.1	50.5*	5.8	50.8*	86.0
Oc1c(C=Nc2cccc3cccnc23)sc2ccccc12	0.2	78.8*	6.2	50.8*[fluorescence artefact?]	63.7
Cc1occc1C(=O)NCCCc1ccccc1	2.3	4.1	4.2	57.9*	103.4
CCCn1c(=NC(C)=O)c(C#N)cc2c(=O)n3cccc(C)c3nc21	20.2	53.7*[fluorescence artefact?]	7.2	47.0	58.8
Cc1nn(-c2ccccc2)c2sc(C(=O)c3c(N)n(C)c(=O)n(C)c3=O)cc12	8.2	-10.8	4.1	13.4	550.5*
COc1ccc(C(=O)Nc2nc3cc(OC)c(OC)cc3c(=O)[nH]2)cc1	21.0	9.3	4.5	22.3	434.3*
COc1cccc(-n2nnc3c(=O)n(Cc4ccc(Br)cc4)cnc32)c1	5.6	51.9*[fluorescence artefact?]	2.3	33.8	353.7*[fluorescence artefact?]
O=C(COC(=O)C(O)c1ccccc1)c1ccc2c(c1)OCCO2 (centres undefined)	7.5	-17.7	4.7	4.0	421.0*
O=S(=O)(Nc1ccc(-c2nc3cccnc3s2)cc1)c1ccc(Cl)s1	-3.2	77.2*[fluorescence artefact?]	11.9	10.7	86.5
CCCc1cc(-n2ccnc2)n2c(nc3ccccc32)c1C#N	5.3	66.3*	7.5	41.1	105.0
COCC(=O)N(C)C1(c2nnnn2CCOC(=O)Nc2cccc3ccccc23)CCCC1	-3.5	19.2	-1.2	61.4*[fluorescence artefact?]	76.6
CCOC(=O)c1sc(NC(=O)CSc2nc(C)cc(C)n2)c(C#N)c1C	2.8	2.4	6.9	3.4	89.6
O=C(O)c1cccc(C[C@H](Br)C(=O)O)c1	12.2	.	.	.	.
O=C1CCNc2cc3ccccc3cc21	9.6	82.2*[fluorescence artefact?]	3.0	78.4*[fluorescence artefact?]	21.3
CCc1ccccc1NS(=O)(=O)c1ccc2[nH]cc(C(=O)NCc3ccco3)c(=O)c2c1	10.6	38.5	2.0	38.6	277.2*[fluorescence artefact?]
COc1ccc(C(=O)N2CCCN(C)CC2)cc1S(=O)(=O)N1CCCc2ccccc21	-2.8	-13.2	-7.0	-11.4	224.8*
CCCCCOc1ccccc1C(=O)NCC(=O)O	-5.9	-3.2	6.7	79.2*[fluorescence artefact?]	119.5
O=C(CSc1nc2ccccc2c(=O)[nH]1)c1ccc(O)c(O)c1	4.5	58.7*[fluorescence artefact?]	-1.8	65.8*	65.1
CC[C@@H](CS(=O)(=O)O)[N+](=O)[O-]	21.5	.	.	.	.
COc1cc(NC(=O)c2cc3c(=O)n(C)c4ccccc4c3n2C)cc(OC)c1OC	15.3	-22.6	18.0	-5.0	330.2*
CC[C@@H](Nc1ncnc2nc[nH]c12)C(=O)O	-0.2	.	.	.	.
NC(CSS(=O)(=O)O)=N[C@H]1C[C@H]2CC[C@@H]1C2	14.8	.	.	.	.
N#C/C(=N\Nc1ccccc1F)C(=N)N1CCCCC1	-1.3	-5.0	-4.0	60.0*[fluorescence artefact?]	127.8
SMILES	Smad3 inh	ERa coact inh	Candida biofilm	ERb coact inh	ERa SRC1 pot
CC1(C)O[C@@H]2O[C@H]([C@@H]3COC(C)(C)O3)[C@H](N)[C@@H]2O1	10.5	.	.	.	.
C[C@@H](CCC[C@@H]1SC[C@H]2NC(=O)N[C@@H]12)C(=O)O	7.4	.	.	.	.
CCCCN1C(=O)c2ccc(C(=O)NC3=NCCS3)cc2C1=O	-6.2	33.5	1.3	22.9	99.2
CC(C)Cn1c(=O)c(C(=O)Nc2ccncc2)c(O)c2ccccc21	36.2	51.4*[fluorescence artefact?]	0.6	38.5	145.9
O=C1Nc2cc3c(cc2Sc2ccccc21)OCCO3	-2.1	7.5	8.0	7.7	233.7*[fluorescence artefact?]
O=c1[nH]c2ccc(S(=O)(=O)N3CCCCC3)cc2[nH]c1=O	2.0	19.4	1.3	-4.9	99.5
COc1ccc(N=CC2=C(Nc3ccc(OC)cc3)c3c(C)nn(-c4ccccn4)c3CC2)cc1	19.3	25.2	0.6	27.9	96.9
CC(=O)Nc1ccc2[nH]c(C)cc(=O)c2c1	3.2	76.8*	0.5	44.3	32.9
O=C(O)[C@H]1CCCN1Cc1ccc2c(c1)OCO2	-5.1	.	.	.	.
